From PubChem
A selection: hits, their analogues and other compounds. The true share with any hit is near 2.2%.
PLCb3 inh – human PLC-beta3 inhibitors, primary screen, biochemical, fluorescence | 1-phosphatidylinositol 4,5-bisphosphate phosphodiesterase beta-3 (Homo sapiens), Q01970 | inhibition, % at 12.2 µM | Purified PLC-beta3, fluorogenic substrate | 370,000 compounds, 0.18% hits | AID 720704, 2013; in the data active means inhibition above about 11%
M18AAP inhibitor – PfM18AAP inhibitors, malaria aminopeptidase, primary screen, biochemical, QFRET, recombinant enzyme; AID 1822, 2009; H-Glu-NHMec fluorogenic cleavage; M18 aspartyl aminopeptidase (Plasmodium falciparum 3D7); 290,000 compounds, 1.2% hits; inhibition, % at 7.35 µM;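 active means inhibition above the campaign mean inhibition over all tested compounds plus 3 SD, cut at about 28% in these data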
NPR2 activator – human GC-B receptor activators, primary screen, HEK293 GC-B cells, cGMP TR-FRET, EC30 CNP | 0% at EC30 CNP, 100% saturating CNP | activation, % at 10 µM | 370,000 compounds, 0.11% hits | AID 1920062, 2024;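 active means activation at 10 µM reaching about 35% in either raw or pattern-adjusted values, limit read from the data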
Rce1 inhib – yeast Rce1p protease inhibitors, primary screen, biochemical, fluorescence, cell-free homogeneous; CAAX prenyl protease 2 (Saccharomyces cerevisiae (strain ATCC 204508 / S288c)), Q03530; yeast membranes, quenched prenylated peptide cleavage fluorescence; calls only; 290,000 compounds, 0.27% hits; AID 2563, 2010;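 active means fall in fluorescence gain of 50% or more versus controls, with final raw signal at or below 3038400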
PLC-gamma1 inh – PLC-gamma1 enzyme inhibitors, primary screen, biochemical, fluorescence, purified enzyme. fluorogenic substrate. inhibition, % at 12.2 µM. 370,000 compounds, 0.84% hits. AID 720700, 2013; in the data active means inhibition above about 9.5%
GC-A act – GC-A stimulated cGMP production enhancers – HEK293 GC-A cells, cGMP TR-FRET, EC30 ANP, primary screen. Atrial natriuretic peptide receptor 1 (Homo sapiens), P16066. 0% at EC30 ANP, 100% saturating ANP. activation, % at 10 µM. 370,000 compounds, 0.14% hits. AID 1671463, 2021; in the data active means activation above about 40%
Of the large screens only hits and unclear results are named; the others gave an inactive call.

CCOC(=O)[C@]12CCCC3=C1N(CCC3)C(=O)[C@@H](CC(=O)NCCCN1CCCC1=O)C2	none (no result: M18AAP inhibitor, Rce1 inhib)
Cc1ccc(NC(=O)/C(=C\c2ccc([N+](=O)[O-])cc2)NC(=O)c2ccccc2)cc1	none
COC(C/C=C\[C@H](O)[C@@H](C)OCc1ccccc1)OC	PLCb3 inh 12 (no result: M18AAP inhibitor)
Cc1ccc(-n2c(Cc3cccn3C)nnc2SCC(=O)NCc2ccc3c(c2)OCO3)cc1	M18AAP inhibitor 30
CN(C)/C=C(\C#N)C(=O)N/N=C(\CC(=O)C(F)(F)F)c1ccco1	M18AAP inhibitor 30
Fc1c(F)c(F)c(/C=N/NC(=S)Nc2cccnc2)c(F)c1F	GC-A act 58
O=[N+]([O-])c1ccc(NC(=S)NCCc2ccccc2)cc1	none
O=C(Nc1nc2c(F)cc(F)cc2s1)C1CCN(C(=O)c2ccc(F)cc2)CC1	GC-A act 68 (no result: M18AAP inhibitor)
COc1ccc(Cl)cc1NC(=O)C/C(C)=N/NC(=O)c1ccccc1[N+](=O)[O-]	none
O=C(NC(=S)NNC(=O)c1ccccc1F)c1cccnc1	M18AAP inhibitor 28.9
CCN(CC)c1ccc(C(=O)c2ccccc2C(=O)O)c(O)c1	Rce1 inhib active
COc1ccc(-c2cc3ccccc3n2CC(O)CN2CCCCC2)cc1 (stereo not given)	none
Oc1ccc(/C=N/N=C/c2ccc(O)cc2)cc1	none (no result: Rce1 inhib)
Cc1[nH]nc2ncc(C(=O)c3cc(F)ccc3O)cc12	none
COc1cccc(C2CC(c3cccs3)=NN2C(=O)CSC2=NN3CCCC(=O)N=C3S2)c1OC (stereo not given)	none
O=C1CCC/C(=N\NC(=O)c2ccc(NS(=O)(=O)c3ccc(Br)cc3)cc2)C1	M18AAP inhibitor 30
c1ccc(C2CSc3ccccc3N2)cc1 (stereo not given)	M18AAP inhibitor 41
CCNc1nc(=S)nc(NC(C)C)[nH]1	M18AAP inhibitor 30
Cc1cc(NN)nc2ccc(Cl)cc12	M18AAP inhibitor 31
CCCCCCC/C=N/Nc1nnc(Cc2ccccc2)c(=O)[nH]1	M18AAP inhibitor 28.1
CC1(C)Cc2c(C#N)c(SCc3ccccc3)nc(N3CCOCC3)c2CO1	NPR2 activator 52
COc1cccc(CNC(=O)C2CCN(c3nc(OC)nc(OC)n3)CC2)c1	none (no result: M18AAP inhibitor, Rce1 inhib)
COc1ccc(/C=N/NC(=O)c2[nH]c3ccc(C)cc3c2-c2ccccc2)c(C(=O)O)c1OC	Rce1 inhib active
Cc1c(NC(=O)Nc2ccc(Cl)cc2)c(=O)n(-c2ccccc2)n1C	none (no result: Rce1 inhib)
Cc1cc(C)n2cc(CSc3nnnn3C)nc2n1	none
CCOC(=O)CNC(=O)CSc1nc(-c2ccccc2)ns1	M18AAP inhibitor 28
Cc1nc(C)c(C(=O)Nc2nc3c(C)cccc3s2)o1	none (no result: Rce1 inhib)
Cc1ccc(-c2csc3nc4c5ccccc5c(NCCCN5CCOCC5)nn4c(=O)c23)cc1	none (no result: PLCb3 inh, NPR2 activator, PLC-gamma1 inh, GC-A act)
CC(COc1ccc([N+](=O)[O-])cc1Cl)CN1CCC(C(O)(c2ccccc2)c2ccccc2)CC1 (stereo not given)	none (no result: M18AAP inhibitor, Rce1 inhib)
CC(=O)NC1C(=O)N(CCN2CCOCC2)c2ccc(Cl)cc21 (stereo not given)	none
Cc1occc1C(=O)Nc1sc2c(c1C(N)=O)CCCCC2	M18AAP inhibitor 29
O=C(c1cn[nH]c1)c1cc(F)ccc1O	M18AAP inhibitor 31
CC(C)C[C@@H](CN1CCC[C@@H]1CN1C(=O)C(=O)NC[C@@H]1Cc1ccccc1)N1C[C@H](Cc2ccccc2)N(CC2CCCCC2)C(=O)C1=O	none (no result: M18AAP inhibitor, Rce1 inhib)
N#CC1=C(N)C(C#N)(C#N)[C@H](c2c(F)cccc2F)[C@H]2CC3(CC=C12)OCCO3	none
COc1ccc(C(=O)C=Cc2ccc3c(c2)OCO3)cc1OC	none (no result: M18AAP inhibitor, Rce1 inhib)
CCOc1ccc(NC(=O)COc2ccc(-n3cnnn3)cc2)cc1	none (no result: M18AAP inhibitor, Rce1 inhib)
O=C(NNS(=O)(=O)c1ccc([N+](=O)[O-])cc1)C(=O)Nc1cccc(C(=O)O)c1	M18AAP inhibitor 31
CC1(NC(=O)c2ccc(C#Cc3cccc(F)c3)cn2)COC1	none (no result: M18AAP inhibitor, Rce1 inhib)
